Assay results published in PubChem BioAssay (NCI).
Where “and” joins values, the source holds several entries; their conditions need not be identical. Identical values can stand only once. This is part of a sample that, as a whole, favours compounds with a hit. Of some 83,000 tested, about 20% had one in any assay.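 Negative percent growth values reflect cell death: -40 means 40% of the cells present at the start died, and -100 means all died.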 Calls of active or inactive are those of the source. The calls were made as follows: active = growth percent below 10; inactive = the rest.

Legend:
Assay in all cases: NCI-60 one-dose screen, 48 h (100 = growth as untreated, 0 = no growth, -100 = all killed)
Details in all cases: 10 µM unless noted
NCI-H23 lung = test system: NCI-H23 lung
NCI-H226 lung = test system: NCI-H226 lung
NCI-H322M lung = test system: NCI-H322M lung
HOP-62 NSCLC = test system: HOP-62 NSCLC
NCI-H460 lung = test system: NCI-H460 lung
HOP-92 NSCLC = test system: HOP-92 NSCLC
NCI-H522 lung = test system: NCI-H522 lung
A549/ATCC NSCLC = test system: A549/ATCC NSCLC
786-0 renal = test system: 786-0 renal
COLO 205 colon = test system: COLO 205 colon
DU-145 prostate = test system: DU-145 prostate
K-562 leukemia = test system: K-562 leukemia
MALME-3M melanoma = test system: MALME-3M melanoma
MDA-MB-231 breast = test system: MDA-MB-231 breast
RXF 393 renal = test system: RXF 393 renal
SF-268 CNS = test system: SF-268 CNS
SF-295 CNS = test system: SF-295 CNS
SF-539 CNS = test system: SF-539 CNS
UACC-257 melanoma = test system: UACC-257 melanoma
M14 melanoma = test system: M14 melanoma

Compound	growth (NCI-H23 lung)	growth (NCI-H226 lung)	growth (NCI-H322M lung)	growth (HOP-62 NSCLC)	growth (NCI-H460 lung)	growth (HOP-92 NSCLC)	growth (NCI-H522 lung)	growth (A549/ATCC NSCLC)	growth (786-0 renal)	growth (COLO 205 colon)	growth (DU-145 prostate)	growth (K-562 leukemia)	growth (MALME-3M melanoma)	growth (MDA-MB-231 breast)	growth (RXF 393 renal)	growth (SF-268 CNS)	growth (SF-295 CNS)	growth (SF-539 CNS)	growth (UACC-257 melanoma)	growth (M14 melanoma)
CC(=NCc1ccccc1)c1ccc(O)cc1O	97.5% (inactive)	101% (inactive)	103% (inactive)	101% (inactive)	107% (inactive)	76.2% (inactive)	111% (inactive)	100% (inactive)	105% (inactive)	105% (inactive)	112% (inactive)	96.6% (inactive)	93.8% (inactive)	96.9% (inactive)	122% (inactive)	101% (inactive)	123% (inactive)	97.8% (inactive)	88.1% (inactive)	104% (inactive)
CCCNNC(=O)/C=C/c1ccc(CNCCc2c(C)[nH]c3ccccc23)cc1	38.6% [2.5 µM] (inactive)	33.6% [2.5 µM] (inactive)	15.9% [2.5 µM] (inactive)	3.81% [2.5 µM] (active)	23.8% [2.5 µM] (inactive)	-5.2% [2.5 µM] (active)	19.7% [2.5 µM] (inactive)	14% [2.5 µM] (inactive)	22.8% [2.5 µM] (inactive)	-55.7% [2.5 µM] (active)	24.4% [2.5 µM] (inactive)	10.7% [2.5 µM] (inactive)	20% [2.5 µM] (inactive)	35% [2.5 µM] (inactive)	-17.9% [2.5 µM] (active)	32.1% [2.5 µM] (inactive)	18% [2.5 µM] (inactive)	31.1% [2.5 µM] (inactive)	-9.62% [2.5 µM] (active)	17.7% [2.5 µM] (inactive)
Cc1nc(Nc2ncc(C(=O)Nc3c(C)cccc3Cl)s2)cc(N2CCN(CCO)CC2)n1	46.6% (inactive) and 32.6% (inactive)	31.9% (inactive) and 45.6% (inactive)	0.803% (active)	12% (inactive)	74.3% (inactive) and 42.7% (inactive)	-21.5% (active) and -11.5% (active)	-1.57% (active)	25.1% (inactive) and 6.75% (active)	22.2% (inactive) and 9.13% (active)	-1.08% (active) and -9.83% (active)	10.2% (inactive) and 12.5% (inactive)	7.66% (active)	51.4% (inactive) and 31.2% (inactive)	11.2% (inactive) and 8.95% (active)	-18.9% (active) and -46.2% (active)	28.4% (inactive) and 30.3% (inactive)	57.4% (inactive) and 37.3% (inactive)	18.8% (inactive) and -9.03% (active)	79.1% (inactive) and 48.4% (inactive)	42.4% (inactive) and 17.5% (inactive)
